From PubChem BioAssay (NCI)
This is part of a sample that, as a whole, favours compounds with a hit. Of some 83,000 tested, about 20% had one in any assay.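 Assay: single dose, 48 h. Readout: percent growth (0 = no net growth; negative = cell death). Active: <10.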 The source made the active and inactive calls.

Assays:
Test in all cases: NCI-60 one-dose screen, 48 h (100 = growth as untreated, 0 = no growth, -100 = all killed)
NCI-H226 lung = conditions: 10 µM
NCI-H322M lung = conditions: 10 µM
HOP-62 NSCLC = conditions: 10 µM
NCI-H460 lung = conditions: 10 µM
NCI-H522 lung = conditions: 10 µM
A549/ATCC NSCLC = conditions: 10 µM
COLO 205 colon = conditions: 10 µM
DU-145 prostate = conditions: 10 µM
K-562 leukemia = conditions: 10 µM
SF-268 CNS = conditions: 10 µM
SF-295 CNS = conditions: 10 µM
SF-539 CNS = conditions: 10 µM
HT29 colon = conditions: 10 µM
SNB-19 CNS = conditions: 10 µM
PC-3 prostate = conditions: 10 µM
MOLT-4 leukemia = conditions: 10 µM
SR leukemia = conditions: 10 µM
RPMI-8226 leukemia = conditions: 10 µM
SK-OV-3 ovarian = conditions: 10 µM
MDA-MB-468 breast = conditions: 10 µM unless noted

Measured: growth

C#CCOc1cc(N(CC)CC)ccc1C(C(=O)NC(C)(C)C)N(C(=O)C1CCc2cc(F)ccc2O1)c1ccc(F)cc1F (stereo not given)
active: MOLT-4 leukemia 6.84%
inactive: NCI-H226 lung 42.9% | NCI-H322M lung 81.6% | HOP-62 NSCLC 51.6% | NCI-H460 lung 26.4% | NCI-H522 lung 30.7% | A549/ATCC NSCLC 37.5% | COLO 205 colon 25.8% | DU-145 prostate 50.1% | K-562 leukemia 18.3% | SF-268 CNS 50.6% | SF-295 CNS 33.2% | SF-539 CNS 55.9% | HT29 colon 58.3% | SNB-19 CNS 39.8% | PC-3 prostate 15% | SR leukemia 26.6% | RPMI-8226 leukemia 25.6% | SK-OV-3 ovarian 46.8% | MDA-MB-468 breast 20.9%

COc1ccc(Cc2nn(CC(=O)N/N=C/c3ccc(Br)cc3)c(=O)c3c(C)noc23)cc1
inactive: NCI-H226 lung 55.3% | NCI-H322M lung 62.6% | NCI-H522 lung 29.2% | COLO 205 colon 52.2% | DU-145 prostate 55.4% | K-562 leukemia 51.8% | SF-268 CNS 37.3% | SF-539 CNS 13% | HT29 colon 63.4% | SNB-19 CNS 21.6% | PC-3 prostate 43.9% | MOLT-4 leukemia 63.2% | SR leukemia 38.5% | RPMI-8226 leukemia 55.4% | MDA-MB-468 breast 26.4%
active: HOP-62 NSCLC 2.75% | NCI-H460 lung 9.38% | A549/ATCC NSCLC 6.92% | SF-295 CNS -4.74% | SK-OV-3 ovarian -30%

O=C(Nc1ccc(OCc2ccc(Cl)cc2)cc1)Nc1ccc(Cl)c(C(F)(F)F)c1
active: NCI-H226 lung 6.46% | NCI-H460 lung 7.92% | NCI-H522 lung -16.7% | COLO 205 colon -80.6% | K-562 leukemia 7.62% | SF-295 CNS -12.8% | SF-539 CNS 7.92% | HT29 colon 8.31% | PC-3 prostate -7.44% | MOLT-4 leukemia 9.92% | SR leukemia 2.46% | RPMI-8226 leukemia -9.46% | SK-OV-3 ovarian -18.9% | MDA-MB-468 breast -15.2%
inactive: NCI-H322M lung 25.9% | HOP-62 NSCLC 19.5% | A549/ATCC NSCLC 16.2% | DU-145 prostate 26.6% | SF-268 CNS 43.3% | SNB-19 CNS 11%

Cc1ccc2c(c1)C(=O)/C(=C/c1c[nH]c3ccccc13)S2
inactive: NCI-H226 lung 40.8% | NCI-H322M lung 72.2% | HOP-62 NSCLC 47.4% | NCI-H460 lung 33.6% | NCI-H522 lung 11.2% | A549/ATCC NSCLC 64.6% | COLO 205 colon 67.8% | DU-145 prostate 78.2% | K-562 leukemia 19% | SF-268 CNS 44.9% | SF-295 CNS 73.2% | SF-539 CNS 48.1% | HT29 colon 55.6% | SNB-19 CNS 27.3% | PC-3 prostate 23.7% | MOLT-4 leukemia 32% | SR leukemia 27.1% | RPMI-8226 leukemia 32.3% | SK-OV-3 ovarian 84.4% | MDA-MB-468 breast 17.8%

CCOC(=O)c1ccc(NC(=O)CSC(CC(=O)c2sc(Nc3ccccn3)nc2C)c2ccccc2F)cc1 (stereo not given)
active: NCI-H226 lung 4.65% | HOP-62 NSCLC 3.54% | NCI-H460 lung -40.7% | NCI-H522 lung -22.7% | A549/ATCC NSCLC 1.12% | COLO 205 colon -34.1% | DU-145 prostate 1.39% | K-562 leukemia 5.79% | SF-268 CNS -0.243% | SF-295 CNS 0.23% | SF-539 CNS -27.3% | HT29 colon -28.3% | PC-3 prostate 0.809% | SR leukemia 4.27% | RPMI-8226 leukemia -14.2% | SK-OV-3 ovarian 5.92% | MDA-MB-468 breast 3.8%
inactive: NCI-H322M lung 17.5% | SNB-19 CNS 21.1% | MOLT-4 leukemia 11.5%

CC(C)(C)c1cc(/C=C2\S/C(=N/c3ncn[nH]3)NC2=O)cc(C(C)(C)C)c1O
inactive: NCI-H322M lung 17% | HOP-62 NSCLC 21.3% | A549/ATCC NSCLC 15.4% | COLO 205 colon 12.4% | DU-145 prostate 32.3% | K-562 leukemia 16.7% | SF-268 CNS 23.3% | SF-295 CNS 14.3% | SF-539 CNS 18% | HT29 colon 10.7% | SNB-19 CNS 23.7% | PC-3 prostate 12.2% | MOLT-4 leukemia 13.8%
active: NCI-H226 lung 5.38% | NCI-H460 lung 3.73% | NCI-H522 lung -23.9% | SR leukemia 6.04% | RPMI-8226 leukemia 8.38% | SK-OV-3 ovarian 4.14% | MDA-MB-468 breast 9.25%

COc1ccc(C(=O)COc2ccc(NC(=O)Nc3ccccc3)cc2)cc1
inactive: NCI-H226 lung 87.6% | NCI-H322M lung 88.5% | HOP-62 NSCLC 101% | NCI-H460 lung 76.6% | NCI-H522 lung 58.2% | A549/ATCC NSCLC 80.9% | COLO 205 colon 107% | DU-145 prostate 105% | K-562 leukemia 94.6% | SF-268 CNS 91.6% | SF-295 CNS 90.5% | SF-539 CNS 97% | HT29 colon 103% | SNB-19 CNS 93.3% | PC-3 prostate 83.1% | MOLT-4 leukemia 73.9% | SR leukemia 80.6% | RPMI-8226 leukemia 93.3% | SK-OV-3 ovarian 105% | MDA-MB-468 breast 80.9%
